In PubChem BioAssay one finds z-score data, which are given here for 35 compounds.

A short description of this assay: MM1S cell viability effects, profiling panel, calcein-AM fluorescence, 48 h, basal (AID 1165).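 Also: viability of MM1S multiple myeloma cells under basal unstimulated conditions; test concentration not given here.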 The following applies: higher = more signal.
For `COc1ccc(C#Cc2ccc3c(c2)[C@]2(C(=O)N3)[C@H](C(=O)N3CCN(c4ncccn4)CC3)[C@H]3C(=O)O[C@H](c4ccccc4)[C@H](c4ccccc4)N3[C@@H]2c2ccc(O)cc2)cc1`, the z-score is -0.156.
For the compound `CCCC[C@H]1C[C@@H]1[C@@H]1N(P(=O)(c2ccccc2)c2ccccc2)[C@](CO)(c2ccccc2)CC12CC2`, the z-score was -3.23.
Take `O=C(N1CCCCC1)[C@]1(CCS(=O)(=O)c2ccccc2)N=C(c2ccc(OCCCO)cc2)O[C@@H]1c1ccccc1`: the z-score was -1.5.
For the compound `OCCCc1cc[n+](Cc2cccc(OC(F)(F)F)c2)cc1`, the z-score was 0.277.
As for `COc1ccc([Si](C)(C)[C@H]2[C@H](CC(=O)N3CCC[C@H]3CO)O[C@@]3(C(=O)N(Cc4cccc(N5CCC5=O)c4)c4ccccc43)[C@@H]2C)cc1`, the figure is -2.2; as for `CCCNC(=O)[C@@]1(c2ccc([N+](=O)[O-])cc2)CC(=O)N(CC23CC4CC(CC(C4)C2)C3)[C@@H]1c1ccc(CO)cc1I`, -3.81.
The figure for `CCCNC(=O)[C@@]1(C)c2ccccc2C(=O)N(Cc2cc(F)cc(C(F)(F)F)c2)[C@H]1c1ccc(CO)cc1` is -0.0049.
In the case of `C=C[C@H](C)[C@H](OC(=O)Nc1ccc(OC)cc1)c1ccc(O)c2ccccc12`, the z-score was -2.98.
With `O=c1cccc(-c2ccccc2)o1`, the z-score was -1.11.
The figure for `CC1CC/C=C\[C@H]2OC34C=CCN(Cn5nnc6ccccc65)C(=O)[C@H]3N(CCCO)C(=O)[C@@H]4C2C(=O)O1` (stereo not given in full) is 0.159; for `COc1ccc(C#Cc2ccc3c(c2)[C@]2(C(=O)N3)[C@H](c3ccc(OCCO)cc3)N3[C@H](c4ccccc4)[C@H](c4ccccc4)OC(=O)[C@H]3[C@@H]2C(=O)Nc2nc3ccccc3s2)cc1` it is -1.69; for `C=C(C(=O)CC[C@H](OC(=O)c1cccnc1)c1ccccc1OCCO)C(C)C` it is -2.21.
As for `C=CC[C@@]1(C(=O)NCCN2CCOCC2)N=C(c2ccc(OCCCO)cc2)O[C@@H]1c1ccccc1CN=[N+]=[N-]`, the z-score was -2.94.
As for `C=CCOC(=O)[C@H]1[C@@H]2C(=O)O[C@@H](c3ccccc3)[C@@H](c3ccccc3)N2[C@@H](c2ccc(OCCOC(=O)[C@@H]3C[C@@H]4C(=O)NCC(=O)N4[C@@H]3c3ccc(O)cc3)cc2)[C@]12C(=O)Nc1ccc(I)cc12`, the figure is -0.0033; as for `CCOC(=O)C[C@H]1[C@H](OC(=O)c2ccc(C(=O)c3ccccc3)cc2)[C@@H](NC(=O)c2ccc3ccccc3n2)c2cc(OCCCO)ccc2N1C(=O)c1ccc2ccccc2n1`, -0.367.
Take `C=CCC(OC(C)=O)[C@@H]1[C@@H](N(Cc2ccc(-c3cccc(C(F)(F)F)c3)o2)C(=O)Cc2ccc(OC)cc2)c2cc(OCCCO)ccc2N1C(=O)Cc1ccc(OC)cc1` (stereo not given in full): the z-score is 0.018.
As to `C=CCC(OC(C)=O)[C@@H]1[C@@H](N(Cc2ccc(-c3ccccc3)cc2)C(=O)c2ccc(C)cc2)c2cc(OCCCO)ccc2N1C(=O)Cc1ccc(OC)cc1` (stereo not given in full), the z-score is 0.711.
The figure for `C=C(COC)C(=O)CC[C@@H](OC(=O)c1ccccc1-c1ccccc1C(=O)O)c1ccc(CO)o1` is -1.69.
On to `CN(C)CCCC[C@@H]1NC(=O)[C@@H]2C[C@H](C(=O)NCCCCCN)[C@H](c3ccc(O)cc3)N2C1=O`, for which the z-score is 0.189.
For `CN(C)CCCN1C(=O)[C@@]2(c3ccc([N+](=O)[O-])cc3)CC(=O)N(C3CCCCC3)[C@@H]2c2ccc(CO)cc21`, the z-score was -0.0337.
For the compound `O=C1C2C=CC(C(O)c3cccc4ccccc34)N(n3cnnc3)C2C(=O)N1Cc1ccccc1` (stereo not given), the z-score was -0.467.
The figure for `COCCCNC(=O)[C@]1(Cc2ccccc2N=[N+]=[N-])N=C(c2ccc(OCCCO)cc2)O[C@@H]1c1ccccc1CN=[N+]=[N-]` is -2.98.
Turning to `C=C(COC)C(=O)CC[C@H](OC(=O)c1cccnc1)c1ccccc1OCCO`, the z-score was -3.3.
As for `CCOC(=O)N1C(c2ccc(OCCCO)cc2)=NC(C(=O)OC)N1C(=O)OCC` (stereo not given), the figure is 0.487; as for `C=CCOC(=O)[C@H]1[C@@H]2C(=O)O[C@@H](c3ccccc3)[C@@H](c3ccccc3)N2[C@@H](c2ccc(OCCOC(=O)[C@H]3C[C@H]4C(=O)N[C@@H](CCCC[N+](C)(C)C)C(=O)N4[C@H]3c3ccc(O)cc3)cc2)[C@]12C(=O)Nc1ccccc12`, 0.419; as for `CC(C)N1C(=O)c2ccccc2[C@](C)(C(=O)NCCCN(C)C)[C@@H]1c1ccc(CO)cc1`, -0.0937.
In the case of `C=CCC(OC(C)=O)[C@@H]1[C@@H](N(Cc2ccc(-c3ccccc3)cc2)C(=O)c2ccc(C)cc2)c2cc(OCCCO)ccc2N1C(=O)c1ccc2ccccc2n1` (stereo not given in full), the z-score is -0.68.
Regarding `COC(=O)[C@@]1(Cc2ccc(F)cc2)[C@H]2c3cc(C(=O)N4CCCC4)n(Cc4ccc(Cl)c(C(F)(F)F)c4)c3C[C@H]2CN1C(=O)c1ccccc1`, the z-score was -0.604.
For `COCCCNC(=O)[C@@]1(Cc2ccccc2I)c2ccccc2C(=O)N(Cc2ccccc2)[C@H]1c1ccc(CO)cc1`, the z-score is -0.657.
As for `CC(=O)NCCCC[C@@H]1NC(=O)[C@@H]2C[C@H](C(=O)NCc3ccc(F)cc3)[C@H](c3ccc(O)cc3)N2C1=O`, the figure is -1.18.
Turning to `CCOC(=O)C1=CC[C@@H](c2cccc(Cl)c2)N(S(=O)(=O)c2ccc(C)cc2)[C@H]1c1ccc(C#N)cc1`, the z-score is -0.692.
As for `CCCNC(=O)[C@@]1(C)c2ccccc2C(=O)N(Cc2cc(C(F)(F)F)cc(C(F)(F)F)c2)[C@H]1c1ccc(CO)cc1`, the figure is 0.341; as for `COC(=O)c1c2oc(c1C(=O)OC)C(=O)N[C@H](Cc1ccccc1)Cn1nncc1C1(CCCCC1)NC(=O)N[C@H](CO)CC2`, -1.1; as for `CN(C)CCCC[C@@H]1NC(=O)[C@@H]2C[C@H](C(=O)NCc3ccc(F)cc3)[C@H](c3cccc(OCCO)c3)N2C1=O`, 0.731.
In the case of `COc1ccc([Si](C)(C)[C@@H]2[C@@H](CCn3cc([C@H](O)c4ccccc4)nn3)O[C@]3(C(=O)N(C)c4ccccc43)[C@H]2C)cc1`, the z-score is -2.69.
